High-throughput results (PubChem BioAssay)
The entries come from a sample that favours hits as a whole.
RE007 growth inh: less growth of the S. pombe RE007 Vpr strain. S. pombe RE007 Vpr strain, BacTiter-Glo ATP luminescence, 24 h. Potency, µM (titrated, usually from 92.2 µM), actives largely listed as inhibitors. 360,000 compounds, 0.21% hits; active = well fitted falling curve with a large enough effect; inconclusive = small, poorly fitted or top-dose-only effect; inactive = no such curve, though single readings can be large or run the other way; note: nearly all actives have a fitted effect of over 50% in size
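Fission yeast strain RE007, carrying one chromosomally integrated HIV-1 vpr copy, was seeded at OD 0.01 in PMG+AL medium with 23 nL pinned compound. After 24 h at 30 °C and 99% humidity, viability was read by BacTiter-Glo luminescence.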
LmPK inh: blocks Leishmania mexicana pyruvate kinase activity; Potency, µM (doses to about 57.5 µM), usual class: inhibitors; 290,000 compounds, 0.37% hits; Q27686; purified LmPK, Kinase-Glo ATP luminescence, 1 h
Target sequence (Q27686 whole entry, looked up): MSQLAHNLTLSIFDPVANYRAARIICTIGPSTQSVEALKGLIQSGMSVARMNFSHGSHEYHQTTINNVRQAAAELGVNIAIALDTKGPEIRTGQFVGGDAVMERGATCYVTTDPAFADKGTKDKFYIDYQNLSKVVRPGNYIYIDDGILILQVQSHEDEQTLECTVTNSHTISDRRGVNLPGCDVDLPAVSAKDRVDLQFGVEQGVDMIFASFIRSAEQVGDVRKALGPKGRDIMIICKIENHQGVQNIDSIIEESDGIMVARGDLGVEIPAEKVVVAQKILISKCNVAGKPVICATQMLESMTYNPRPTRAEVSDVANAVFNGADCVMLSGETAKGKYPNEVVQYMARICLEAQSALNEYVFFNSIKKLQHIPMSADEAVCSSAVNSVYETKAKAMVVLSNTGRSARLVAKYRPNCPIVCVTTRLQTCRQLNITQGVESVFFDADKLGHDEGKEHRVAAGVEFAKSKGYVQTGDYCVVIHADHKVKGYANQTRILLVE
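Purified LmPK (0.1 nM) converted ADP (0.1 mM) to ATP with PEP (0.5 mM) in imidazole buffer pH 7.2 with KCl and MgCl2, 1 h at room temperature. ATP was read by Kinase-Glo luminescence; data normalized to uninhibited and no-enzyme controls.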
Shiga inhibitor: blocks Shiga toxin action in Vero cells; Vero cells, Shiga toxin protein synthesis inhibition reporter; inhibition, % at 38.7 µM; 290,000 compounds, 9.2% hits; AID 2315; in the data active = inhibition mostly above about 28%, no sharp cut-off; inactive = mostly below about 43%
CHX counter: counter-screen for Shiga toxin inhibitors: cycloheximide protein synthesis inhibition | cell reporter, cycloheximide protein synthesis inhibition counterscreen | max response, % | 300,000 compounds, 12% hits; in the data active = max response mostly above about 13%, no sharp cut-off; inactive = mostly below about 14%; note: read at 38.3 µM for the half of the compounds with a filed dose
TbPYK inhibitor: blocks Trypanosoma brucei pyruvate kinase; TbPYK enzyme, Kinase-Glo Plus ATP luminescence, 45 min; Potency, µM (doses to about 76.8 µM), actives largely listed as inhibitors; 410,000 compounds, 0.12% hits; Q57TT1; AID 624173; note: nearly all actives have a fitted effect of over 50% in size
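ADP (130 uM final) triggers the TbPYK reaction after compound addition; incubation is 45 min at room temperature. Kinase-Glo Plus is then added and luminescence imaged. Normalized data are fitted to concentration-effect curves.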
Giardia FBPA inh-1: Giardia lamblia aldolase inhibition; Potency, µM (series often up to 59.6 µM), usual class: inhibitors; purified Giardia FBPA; AID 2451; 290,000 compounds, 0.71% hits; A8B2U2; note: nearly all actives have a fitted effect of over 55% in size
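40 nM FBPA preincubated 10 min at RT with compound (up to 57.5 uM final), then substrate plus GAPDH/TPI/NAD/arsenate coupling and diaphorase/resazurin added. Fluorescence read after 20 min at RT, 525/598 nm.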
Giardia growth: Giardia lamblia growth inhibition; Giardia lamblia trophozoite growth inhibition; shares compounds with Giardia FBPA inh-1; AID 2785; Potency, µM (top dose mostly 57.5 µM), usual class: inhibitors; 1,500 compounds, 5% hits;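 note: trophozoites exposed to compound for 48 h at 37 °C; nearly all actives have a fitted effect of over 70% in size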
Mammalian tox: mammalian cytotoxicity of Giardia aldolase inhibitor hits; shares compounds with Giardia FBPA inh-1; mammalian cell viability counter-screen, qHTS; Potency, µM (top dose mostly 57.5 µM), hits mostly inhibitors; 1,500 compounds, 4% hits; AID 2786;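 note: Chinese hamster ovary cells used as mammalian cytotoxicity surrogate; viability measured as cellular ATP by luminescence; compound exposure lasted 48 h before reading; nearly all actives have a fitted effect of over 60% in size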
Giardia FBPA inh-2: confirmation of Giardia fructose-bisphosphate aldolase inhibitors. shares compounds with Giardia FBPA inh-1. purified Giardia aldolase enzyme activity, qHTS. Potency, µM (series often up to 57.5 µM), usual class: inhibitors. 1,500 compounds, 5% hits. AID 2787; note: nearly all actives have a fitted effect of over 45% in size
Rabbit aldolase: rabbit FBP aldolase inhibition by Giardia aldolase hits; 1,500 compounds, 4% hits; Rabbit muscle FBPA enzyme inhibition, selectivity counter-screen; shares compounds with Giardia FBPA inh-1; Potency, µM (titrated, usually from 57.5 µM), actives largely listed as inhibitors; note: nearly all actives have a fitted effect of over 60% in size
GAPDH counter: counter-screen for Giardia aldolase inhibitors: GAPDH coupling enzyme | shares compounds with Giardia FBPA inh-1 | GAPDH coupling enzyme counterscreen, biochemical, qHTS | Potency, µM (highest dose often 57.5 µM), most hits filed as inhibitors | 1,500 compounds, 6% hits | AID 2795; note: nearly all actives have a fitted effect of over 55% in size
Large screens that a line does not name were inactive (follow-up assays come after a bar, where shown); [ ] = dose if it differs, or a comment. Unless noted, calls come from the whole dose curve; as a rule, active = well fitted curve in the direction sought with a large enough effect; inconclusive = small, poorly fitted or top-dose-only effect, or another doubt; inactive = no such curve, though single readings can be large; an effect the other way counts as inactive or inconclusive.

Cc1cc(C)c2c(c1)/C(=c1/sc3n(c1=O)CN(c1ccccc1)CN=3)C(=O)N2	none
CSc1nccn1C(=O)c1ccccc1[N+](=O)[O-]	Giardia FBPA inh-1 28µM | Giardia growth inactive[10.4 µM] | Mammalian tox inactive | Giardia FBPA inh-2 inactive | Rabbit aldolase inactive | GAPDH counter inactive
CCN(CC)c1nc(N2CCN(CCO)CC2)nc2ccccc12	Giardia FBPA inh-1 13µM | Giardia growth inactive | Mammalian tox inactive | Giardia FBPA inh-2 inactive | Rabbit aldolase inactive | GAPDH counter inactive
CCOC(=O)c1oc2c(O)c(O)ccc2c(=O)c1-c1nncn1-c1ccccc1	Giardia FBPA inh-1 4.5µM | Giardia growth inactive | Mammalian tox inactive | Giardia FBPA inh-2 inconclusive | Rabbit aldolase inconclusive | GAPDH counter inactive
CCCSc1ncc(Cl)c(C(=O)Nc2ccc(S(=O)(=O)N3CCCCC3C)cc2)n1 (configuration not stated)	none (no result: RE007 growth inh, LmPK inh, Shiga inhibitor, CHX counter, Giardia FBPA inh-1)
Cc1cc(C(=O)NC2CCCN(Cc3ccc(Cl)cc3)C2)no1 (configuration not stated)	none
NC(=S)NNc1ccnc2cc(Cl)ccc12	Giardia FBPA inh-1 16µM | Giardia growth inconclusive | Mammalian tox inactive | Giardia FBPA inh-2 inactive | Rabbit aldolase inactive | GAPDH counter inactive
O=C(CCNC(=O)c1ccco1)Nc1cccc(C(F)(F)F)c1	none
Cn1c(=O)c(C(=O)Nc2ncccc2O)c(O)c2ccccc21	RE007 growth inh inconclusive, Giardia FBPA inh-1 8.9µM | Giardia growth inactive[10.4 µM] | Mammalian tox inactive | Giardia FBPA inh-2 inconclusive | Rabbit aldolase inconclusive | GAPDH counter inactive
Cc1ccc(NNC(N)=S)cc1Cl	RE007 growth inh inconclusive, Giardia FBPA inh-1 18µM | Giardia growth inactive | Mammalian tox inactive | Giardia FBPA inh-2 inactive | Rabbit aldolase inactive | GAPDH counter inactive
c1ccc(CSc2nc3ncccc3[nH]2)cc1	none (no result: RE007 growth inh, LmPK inh, Shiga inhibitor, CHX counter, Giardia FBPA inh-1)
O=C(CN1CCOCC1)Nc1nc2ccc(Cl)cc2s1	CHX counter 22, Giardia FBPA inh-1 6.3µM | Giardia growth inactive | Mammalian tox inactive | Giardia FBPA inh-2 inactive | Rabbit aldolase inactive | GAPDH counter inactive
COc1ccccc1CNS(=O)(=O)c1c(C)nc2sc(C)cn2c1=O	none (no result: RE007 growth inh, LmPK inh, Shiga inhibitor, CHX counter, Giardia FBPA inh-1)
O=C(O)CSc1nnc(NC(=O)CN2CCOCC2)s1	Giardia FBPA inh-1 5µM | Giardia growth inactive | Mammalian tox inactive | Giardia FBPA inh-2 inactive | Rabbit aldolase inactive | GAPDH counter inactive
COc1ccc(-c2cc(-c3ccco3)[nH]c(=O)c2C#N)cc1OC	Giardia FBPA inh-1 16µM | Giardia growth inactive | Mammalian tox inactive | Giardia FBPA inh-2 inactive | Rabbit aldolase inactive | GAPDH counter inactive
CS(=O)(=O)c1ccc2nc(NC(=O)CN3CCOCC3)sc2c1	Giardia FBPA inh-1 4.5µM (no result: Shiga inhibitor) | Giardia growth inconclusive | Mammalian tox inactive | Giardia FBPA inh-2 inactive | Rabbit aldolase inactive | GAPDH counter inactive
NC(=S)NNc1ccc(Cl)c(Cl)c1	RE007 growth inh 11µM, Giardia FBPA inh-1 13µM | Giardia growth inactive | Mammalian tox inactive | Giardia FBPA inh-2 inactive | Rabbit aldolase inactive | GAPDH counter inactive
CN(C)c1ccc(/C=N/NC(=O)CCc2nc3ccccc3[nH]2)cc1	none
COc1ccccc1/C=N/n1nnnc1N	none
C[n+]1ccccc1/C=C/c1ccc(F)c(F)c1	none (no result: Shiga inhibitor)
O=S1(=O)NC(CC2=CCCCC2)C2CCCCC2O1 (configuration not stated)	none
Cc1cccc(Cn2c(-c3cccc(Br)c3)nc3ccccc32)c1	none (no result: RE007 growth inh, LmPK inh, Shiga inhibitor, CHX counter, Giardia FBPA inh-1)
CCCN(C(=O)c1nc2nc(C)cc(C)n2n1)c1c(N)n(Cc2ccccc2)c(=O)[nH]c1=O	none (no result: LmPK inh, Shiga inhibitor, CHX counter, Giardia FBPA inh-1)
Cc1cccc(-c2noc(-c3ccc(NCc4ccccc4)c([N+](=O)[O-])c3)n2)c1	none (no result: RE007 growth inh, LmPK inh, Shiga inhibitor, CHX counter, Giardia FBPA inh-1)
CCC(C)NC(=O)c1cc2cc(S(=O)(=O)N3CCCCC3)ccc2n1C (configuration not stated)	none (no result: RE007 growth inh, LmPK inh, Shiga inhibitor, CHX counter, Giardia FBPA inh-1)
S=c1[nH]nc(CCCc2n[nH]c(=S)o2)o1	TbPYK inhibitor inconclusive, Giardia FBPA inh-1 0.5µM | Giardia growth inactive | Mammalian tox inactive | Giardia FBPA inh-2 inconclusive | Rabbit aldolase inactive | GAPDH counter inactive
Cn1c(Nc2ccc(F)cc2)nc2ccccc21	none
